# Bioassay records from PubChem.
# SARS PLP yeast – qHTS of Yeast-based Assay for SARS-CoV PLP; S. cerevisiae expressing SARS-CoV PLpro, growth rescue; Potency, µM (highest dose often 32.9 µM), hits mostly activators; 330,000 compounds, 0.19% hits; AID 485353, 2010; further: nearly all actives have a fitted effect of over 55% in size
# Cycloheximide cs – Cycloheximide Counterscreen for Small Molecule Inhibitors of Shiga Toxin. cell reporter, cycloheximide protein synthesis inhibition counterscreen. max response, %. 300,000 compounds, 12% hits; in the data active means max response mostly above about 13%, no sharp cut-off; inactive means mostly below about 14%; further: read at 38.3 µM for the half of the compounds with a filed dose
# Shiga toxin inh – A qHTS for Small Molecule Inhibitors of Shiga Toxin | 290,000 compounds, 9.2% hits | inhibition, % at 38.7 µM | AID 2315, 2010 | Vero cells, Shiga toxin protein synthesis inhibition reporter; in the data active means inhibition mostly above about 28%, no sharp cut-off; inactive means mostly below about 43%
# NS1 inh – qHTS Assay for Inhibitors of Influenza NS1 Protein Function; 270,000 compounds, 0.4% hits; Potency, µM (titrated, usually from 46.1 µM); AID 2326, 2010; further: actives are rising curves; nearly all actives have a fitted effect of over 50% in size
#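 S. cerevisiae expressing influenza A NS1, grown in glucose, washed, then diluted 1:100 into pH 6.0 -URA galactose medium with 23 nl compound. Growth recovery read as OD600; NS1-free strain serves as control.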
# Hits are given with their value; i = inactive; ? = inconclusive; nt = no result given; + = active, no number; [ ] = remark or other dose. A selection: hits, their analogues and other compounds. The true share with any hit is near 12%. Unless noted, the call rests on the fitted dose curve.
SMILES,SARS PLP yeast,Cycloheximide cs,Shiga toxin inh,NS1 inh
Cc1ccc(-c2cc(C(=O)NCCCN3CCOCC3)c3ccccc3n2)cc1,i,nt,nt,nt
COc1ccc(CCNC(=O)C2CC(c3cccc([N+](=O)[O-])c3)=NO2)cc1 (configuration not stated),i,47.4,160.5,i
Cc1ccsc1/C=C1\CCc2ccccc2C1=O,i,41,i,i
COc1ccccc1C(=O)N1CCN(Cc2nc(CC3CC3)no2)CC1,i,i,i,i
CCC(=O)Nc1cc2c3c(c1)CCC(=O)N3CCC2,i,i,i,i
Cc1ccc(NC(=O)CN2C(=O)c3ccccc3S2(=O)=O)cc1C,i,11.5,i,i
COc1ccc(N2CCN(C(=O)CCS(=O)(=O)c3ccc4c(c3)NC(=O)C(C)S4)CC2)cc1 (configuration not stated),i,i,i,i
COC(=O)c1ccc(CO/N=C/c2ccccc2OC)cc1,i,i,i,i
COc1ccccc1OCc1ccc(C(=O)N(C)c2ccccc2)o1,i,i,i,i
O=C(Nc1nc(-c2ccccn2)cs1)c1ccc(Cl)s1,?,i,i,i
O=C(Nc1ccc(-c2nc3cc(Cl)ccc3o2)cc1)C1CCCO1 (configuration not stated),i,30,70,i[9.22 µM]
CC(C(=O)Nc1ccc2[nH]c(=O)[nH]c2c1)N1CCN(Cc2ccc3c(c2)OCO3)CC1 (configuration not stated),i,nt,nt,nt
O=C(Nc1n[nH]c(C(F)(F)F)n1)C1CC1,i,i,i,i
COc1cc2c(cc1NC(=O)c1ccccc1F)CCCC2,i,50,93,i
C[C@@H](C(=O)OCC(=O)NCCc1ccc(S(N)(=O)=O)cc1)N1C(=O)C2CCCCC2C1=O (some centres not stated),i,i,i,i
N/C(CCS(=O)(=O)c1ccc(Cl)cc1)=N\OC(=O)c1ccccc1Cl,i,i,i,i
O=c1cc2c(=O)oc3cc(O)c(O)oc3c2c(O)c1O,i,i,i,i
O=C(NCc1ccccc1)NC1CCCCC1,i,38,42,i
COc1ccc(CC(=O)Nc2ccc(F)c(F)c2F)cc1S(=O)(=O)N1CCOCC1,i,nt,nt,nt
CSc1cccc(NC(=O)C2CCCN2S(=O)(=O)c2ccc(Br)s2)c1 (configuration not stated),i,i,i,i
O=C(NCCN1CCc2ccccc2C1)Nc1ccc([N+](=O)[O-])cc1,i,i,i,i
O=C(CSc1ncn[nH]1)c1cc2ccccc2o1,i,19.7,i,i
CC1(C(=O)Nc2nc3ccccc3s2)CC1(Br)Br (configuration not stated),i,44,94,i
COc1ccc(NC(=O)CS(=O)CC(=O)Nc2ccc(-n3cnnn3)c(C)c2)cc1 (configuration not stated),i,i,i,i
O=C1Nc2ccc(Cl)cc2C12Nc1ccccc1-c1nnc(SCc3ccccc3F)nc1O2 (configuration not stated),i,28,i,?
SMILES,SARS PLP yeast,Cycloheximide cs,Shiga toxin inh,NS1 inh
O=C(O)c1cc(NC(=O)C2CCCO2)cc(C(=O)O)c1 (configuration not stated),i,i,i,i
COc1cccc(CNc2ccc(Br)cn2)c1O,i,43.4,71.7,i
O=C(NCc1cccs1)c1ccncc1,i,i,i,i
CC(C)(C)c1csc(NC(=O)c2cccs2)n1,i,44,71,i
Cc1ccc(S(=O)(=O)N/N=C2/CC(c3ccccc3)Oc3ccccc32)cc1[N+](=O)[O-] (configuration not stated),i,55,39,i
O=c1c2ccccc2nc2ccc(NCc3ccco3)nn12,i,51,56,i
Cc1cccc(C)c1OCc1cc(C(=O)NCC2COCCO2)no1 (configuration not stated),i,i,i,i
Nc1ccc(C(=O)CC(=O)Nc2ccc(Cl)cc2)cc1,i,18.3,i,i
COc1ccc(-c2csc(N(Cc3ccco3)C(=O)c3cccs3)n2)cc1,i,22,57,i
COc1ccc(-c2nnnn2CCc2ccccc2)cc1,i,19.0,i,i
O=C(N/N=C/c1cccnc1)c1ccccc1Cl,i,17,61,i
O=C(c1ccc(Cl)c([N+](=O)[O-])c1)N(Cc1ccco1)C1CCS(=O)(=O)C1 (configuration not stated),nt,i,i,i
COc1ccc(Nc2nccc(-c3cccc(N)c3)n2)cc1,i,68.2,71.0,?
CCNC(=O)COc1ccc2ccccc2c1,i,71,58,i
OCCC1CN(Cc2cccc(C(F)(F)F)c2)CCN1Cc1ccccc1 (configuration not stated),i,i,i,i
COc1ccc(C(=S)N2CCC(C(N)=O)CC2)cc1Br,i,i,i,i
O=C(CSc1nnc(C2CCCCC2)o1)N1CCCCC1,i,31,81,i
CN1CCN(c2nc3c(c(=O)[nH]c(=O)n3C)n2Cc2ccccc2)CC1,i,i,i,i
Cc1cc2nc(-c3ccc(SCC(=O)NC(C)C)nc3)[nH]c2cc1C,i,45.2,+,nt
